Reference: PubChem BioAssay (NCATS)
Values without a mark were called inactive. Calls of active or inactive are those of the source. Calls follow the shape of the dose curve; as a rule, active = well fitted inhibition curve with a large enough effect; inconclusive = small, poorly fitted or top-dose-only effect; inactive = flat fitted curve, though single readings scatter.

target: DNA dC->dU-editing enzyme APOBEC-3G (Homo sapiens) (UniProt Q9HC16); test: qHTS for inhibitors of Vif-A3G interactions: Validation (AID 588379); conditions: Vif-A3G protein interaction assay; series mostly up to 46.1 µM; activity change, negative = inhibition: at the top concentration; as to activity change, negative = inhibition: 0% is about no effect
Summary of the method: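 Yellow fluorescence (Ex 488, Em 500-530) of Vif-coexpressing HeLa A3G-eYFP cells, scanned by Acumen cytometer, reports blocked A3G degradation. Cells plated at 700/well overnight at 37 deg C before compound addition, then a further overnight compound incubation at 37 deg C.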
Potency is read from the fitted curve at half-maximal effect.

DNA dC->dU-editing enzyme APOBEC-3G (Homo sapiens), sequence (Q9HC16 whole entry, looked up): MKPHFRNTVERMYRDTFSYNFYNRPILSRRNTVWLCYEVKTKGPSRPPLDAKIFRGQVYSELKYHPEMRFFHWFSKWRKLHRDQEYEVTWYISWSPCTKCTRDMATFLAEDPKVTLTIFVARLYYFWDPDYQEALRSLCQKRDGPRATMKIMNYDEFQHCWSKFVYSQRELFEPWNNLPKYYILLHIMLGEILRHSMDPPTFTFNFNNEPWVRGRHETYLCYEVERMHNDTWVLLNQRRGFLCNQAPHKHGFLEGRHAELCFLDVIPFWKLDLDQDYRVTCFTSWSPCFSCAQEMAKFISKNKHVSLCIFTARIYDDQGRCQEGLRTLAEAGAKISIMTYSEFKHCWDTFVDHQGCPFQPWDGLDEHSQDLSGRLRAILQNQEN

| SMILES | activity change, negative = inhibition | Potency |
| --- | --- | --- |
| CCc1ccc2c(-c3cccc(Cl)c3)nc(=O)n(CC)c2n1 | -9.36% | – |
| CN1CCc2cc(Cl)c(O)cc2[C@@H](c2ccccc2)C1 | 0.524% | – |
| CC(C)NC[C@H](O)COc1ccc(CC(N)=O)cc1 | – | inactive |
| COC(=O)[C@H](NC(=O)c1cc(-c2ccccc2)nc2ccccc12)c1ccccc1 | -0.731% | – |
| COc1ccccc1N1CCN(CCCCN2C(=O)c3ccccc3C2=O)CC1 | 4.66% | – |
| COc1ccc(CCN(C)CCc2ccc(OC)c(OC)c2)cc1OC | 0.765% | – |
| CC[N+](CC)(CC)CC(=O)Nc1c(C)cccc1C | 0.625% | – |
| O=C(O)C1=CCCNC1 | 1.94% | – |
| NCCNS(=O)(=O)c1cccc2c(Cl)cccc12 | -0.868% | – |
| c1ccc2nc(C3=NCCN3)ccc2c1 | 1.41% | – |
| CC[C@H](NC(=O)c1c(C)c(-c2ccccc2)nc2ccccc12)c1ccccc1 | -2.11% | – |
| O=C(O)c1ccccc1Nc1cccc(OCc2ccc3ccccc3n2)c1 | -1.49% | – |
| CC(=O)N[C@@H](Cc1c[nH]c2ccccc12)C(=O)OCc1cc(C(F)(F)F)cc(C(F)(F)F)c1 | -2.13% | – |
| N[C@@H](CS(=O)O)C(=O)O | -6.36% | – |
| O=C(O)C1=CCNCC1 | 0.175% | – |
| CNC(=O)c1cc2c(cn1)[nH]c1ccccc12 | -2.69% | – |
| Oc1cc(O)c2c(c1)O[C@H](c1ccc(O)c(O)c1)[C@@H](O)C2 | 3.51% | – |
| Cc1nc2c(OCc3ccccc3)cccn2c1CC#N | -1.54% | – |

| SMILES | activity change, negative = inhibition | Potency |
| --- | --- | --- |
| O=C(OCCN1CCOCC1)C1(c2ccccc2)CCCCC1 | 1.27% | – |
| COCc1nc2c([nH]1)c(=O)n(C)c(=O)n2CC(C)C | 1.48% | – |
| NC(N)=NC(N)=Nc1cccc(Cl)c1 | 2.1% | – |
| CCSC(=N)N | -5.81% | – |
| NC/C=C\C(=O)O | -0.302% | – |
| NC[C@@H]1O[C@H](c2ccccc2)Cc2c1ccc(O)c2O | 1.92% | – |
| CN[C@H](CC(=O)O)C(=O)O | 1.15% | – |
| O=C(O)C1=CCCN(CCON=C(c2ccccc2)c2ccccc2)C1 | -3.76% | – |
| CN1CCN(c2nc3cc(C(F)(F)F)ccc3n3cccc23)CC1 | 2.88% | – |
| Cc1cccc(C(=O)NCN2CCN(c3ccccc3C#N)CC2)c1 | -1.09% | – |
| O=C1Nc2ccc(I)cc2/C1=C/c1cc(Br)c(O)c(Br)c1 | – | 4.22 µM (active) |
| N#Cc1cc2nc(O)c(O)nc2cc1[N+](=O)[O-] | -3.98% | – |
| N[C@H](C(=O)O)[C@H](O)C(=O)O | -2.25% | – |
| NCCCNCCCCNCCCN | 5.97% | – |
| CC(C)NC[C@H](O)COc1cccc2ccccc12 | 1.4% | – |
| NS(=O)(=O)c1cccc2c1c([N+](=O)[O-])cc1nc(O)c(O)nc12 | -0.241% | – |
| Cc1nc(N=Nc2cc(S(=O)(=O)O)c3cc([N+](=O)[O-])cc(S(=O)(=O)O)c3c2)c(COP(=O)(O)O)c(C=O)c1O | -5.96% | – |
